# Experimental data: PMC7862700, “An all-to-all approach to the identification of sequence-specific readers for epigenetic DNA modifications on cytosine”
# Legend:
# Test in all cases: DAPPL (digital affinity profiling via proximity ligation, sequencing); 10 mM Tris-HCl pH 7.5, 50 mM NaCl, 1 mM DTT, 4% glycerol, room temperature, 30 min; GST-TFs on glutathione beads, 16-mer random dsDNA library, 0.1% formaldehyde crosslink after washing; high values mean tight binding
# Settings in all cases: protein: recombinant; tags: N-terminal GST; dsDNA, one strand shown
# FLI1 = biological target: T1, FLI1 (Homo sapiens, UniProt Q01543 1-452)
# T1 sequence: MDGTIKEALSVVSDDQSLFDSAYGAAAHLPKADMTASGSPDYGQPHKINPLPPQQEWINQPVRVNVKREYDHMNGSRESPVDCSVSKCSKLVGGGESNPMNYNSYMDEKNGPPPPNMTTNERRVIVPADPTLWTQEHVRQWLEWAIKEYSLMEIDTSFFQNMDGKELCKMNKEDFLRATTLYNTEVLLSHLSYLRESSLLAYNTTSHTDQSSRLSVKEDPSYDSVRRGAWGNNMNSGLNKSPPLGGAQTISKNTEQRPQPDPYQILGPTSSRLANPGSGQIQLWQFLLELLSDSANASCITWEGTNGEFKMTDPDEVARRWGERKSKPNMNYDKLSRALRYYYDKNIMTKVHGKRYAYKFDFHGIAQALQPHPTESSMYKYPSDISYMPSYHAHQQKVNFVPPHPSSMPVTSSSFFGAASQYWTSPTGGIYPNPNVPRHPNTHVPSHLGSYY
# How it was run: (§1)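 Human transcription factors fused to GST were expressed in yeast, captured on glutathione beads, given DNA barcodes and pooled with a GST-only negative control. Pools were incubated with 200 nmole of a 16-mer random double-stranded DNA library in Tris/NaCl/DTT/glycerol buffer at room temperature for 30 min. They were then washed, crosslinked with 0.1% formaldehyde, proximity-ligated (BsaI/T4 ligase, 1 h, 37 °C), PCR-amplified and sequenced on an Illumina NextSeq500. Binding signal is each 6-mer's read frequency for a factor divided by its frequency for the GST control.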
# ELK1 = biological target: T2, ELK1 (Homo sapiens, UniProt P19419 1-428)
# T2 sequence: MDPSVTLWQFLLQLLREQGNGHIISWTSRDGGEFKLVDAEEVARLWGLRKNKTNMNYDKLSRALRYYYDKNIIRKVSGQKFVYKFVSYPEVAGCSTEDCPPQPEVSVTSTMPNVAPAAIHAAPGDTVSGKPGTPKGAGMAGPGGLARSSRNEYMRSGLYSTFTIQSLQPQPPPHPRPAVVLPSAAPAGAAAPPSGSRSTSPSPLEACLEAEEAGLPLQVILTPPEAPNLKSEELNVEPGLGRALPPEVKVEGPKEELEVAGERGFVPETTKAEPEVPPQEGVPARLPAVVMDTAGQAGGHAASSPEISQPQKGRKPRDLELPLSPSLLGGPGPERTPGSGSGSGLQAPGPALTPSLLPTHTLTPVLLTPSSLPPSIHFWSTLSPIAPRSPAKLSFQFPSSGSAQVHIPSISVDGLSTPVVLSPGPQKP
# How it was run: as §1
# GABPA = biological target: T3, GABPA (Homo sapiens, UniProt Q06546 1-454)
# T3 sequence: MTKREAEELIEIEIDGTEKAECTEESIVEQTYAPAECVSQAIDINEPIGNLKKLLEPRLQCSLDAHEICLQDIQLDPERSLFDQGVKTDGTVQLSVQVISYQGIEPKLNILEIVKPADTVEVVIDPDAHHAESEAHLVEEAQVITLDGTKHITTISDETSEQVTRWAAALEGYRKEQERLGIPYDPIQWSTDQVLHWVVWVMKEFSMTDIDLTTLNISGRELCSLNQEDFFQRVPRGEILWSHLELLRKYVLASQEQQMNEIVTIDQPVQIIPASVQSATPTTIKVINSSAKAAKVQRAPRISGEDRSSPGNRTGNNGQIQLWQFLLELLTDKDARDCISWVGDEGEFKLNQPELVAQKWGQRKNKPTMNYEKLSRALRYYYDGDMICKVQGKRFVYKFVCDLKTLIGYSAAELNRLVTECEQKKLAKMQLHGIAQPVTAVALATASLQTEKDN
# How it was run: as §1
# ELF1 = ELF1 (Homo sapiens, UniProt P32519 1-619)
# Sequence of ELF1 (P32519 whole entry): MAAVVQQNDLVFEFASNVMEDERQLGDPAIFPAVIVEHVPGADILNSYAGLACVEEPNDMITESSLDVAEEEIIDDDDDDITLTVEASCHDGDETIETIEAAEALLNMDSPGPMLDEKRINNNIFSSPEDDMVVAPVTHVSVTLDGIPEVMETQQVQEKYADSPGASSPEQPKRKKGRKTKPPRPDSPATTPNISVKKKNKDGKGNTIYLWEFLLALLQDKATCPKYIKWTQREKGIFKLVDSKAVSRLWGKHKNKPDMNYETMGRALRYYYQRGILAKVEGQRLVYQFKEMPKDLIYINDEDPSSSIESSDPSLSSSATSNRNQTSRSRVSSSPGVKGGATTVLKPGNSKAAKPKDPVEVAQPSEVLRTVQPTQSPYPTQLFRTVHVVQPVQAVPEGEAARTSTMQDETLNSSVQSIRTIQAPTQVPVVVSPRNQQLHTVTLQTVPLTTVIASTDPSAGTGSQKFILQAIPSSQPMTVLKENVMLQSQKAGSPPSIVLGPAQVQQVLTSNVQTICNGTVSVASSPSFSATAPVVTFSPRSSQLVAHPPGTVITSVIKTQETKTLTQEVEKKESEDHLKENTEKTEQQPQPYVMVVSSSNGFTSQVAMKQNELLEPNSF
# How it was run: as §1
# EHF = biological target: T4, EHF (Homo sapiens, UniProt Q9NZC4 1-300)
# T4 sequence: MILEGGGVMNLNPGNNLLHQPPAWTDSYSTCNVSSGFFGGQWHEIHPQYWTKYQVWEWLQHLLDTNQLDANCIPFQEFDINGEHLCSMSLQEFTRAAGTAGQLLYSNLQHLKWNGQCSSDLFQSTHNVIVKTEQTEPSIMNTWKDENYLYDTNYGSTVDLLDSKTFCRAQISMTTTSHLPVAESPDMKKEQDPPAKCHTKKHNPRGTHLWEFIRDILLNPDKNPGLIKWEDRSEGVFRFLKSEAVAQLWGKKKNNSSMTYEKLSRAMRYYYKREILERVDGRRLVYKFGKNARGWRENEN
# How it was run: as §1
# SPIB = SPIB (Homo sapiens, UniProt Q01892 1-262)
# Sequence of SPIB (Q01892 whole entry): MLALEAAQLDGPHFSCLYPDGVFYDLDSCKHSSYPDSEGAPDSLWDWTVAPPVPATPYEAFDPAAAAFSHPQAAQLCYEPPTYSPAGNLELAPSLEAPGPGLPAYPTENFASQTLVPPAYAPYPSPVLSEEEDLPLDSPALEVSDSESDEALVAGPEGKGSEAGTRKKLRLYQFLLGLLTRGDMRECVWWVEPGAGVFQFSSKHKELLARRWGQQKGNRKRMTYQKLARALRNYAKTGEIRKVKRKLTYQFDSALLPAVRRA
# How it was run: as §1
# ELK3 = biological target: T5, ELK3 (Homo sapiens, UniProt P41970 1-407)
# T5 sequence: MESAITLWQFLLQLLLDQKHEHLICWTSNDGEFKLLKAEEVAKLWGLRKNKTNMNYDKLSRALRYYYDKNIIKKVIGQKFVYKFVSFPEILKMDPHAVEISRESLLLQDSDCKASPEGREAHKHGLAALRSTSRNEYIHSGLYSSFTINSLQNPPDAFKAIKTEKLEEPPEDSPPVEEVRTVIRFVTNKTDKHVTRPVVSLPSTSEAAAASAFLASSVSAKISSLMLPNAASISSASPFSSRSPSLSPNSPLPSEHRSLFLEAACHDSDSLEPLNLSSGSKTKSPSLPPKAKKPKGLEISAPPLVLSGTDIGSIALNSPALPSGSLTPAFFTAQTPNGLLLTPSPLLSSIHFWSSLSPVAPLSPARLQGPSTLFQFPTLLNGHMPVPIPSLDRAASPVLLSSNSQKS
# How it was run: as §1
# SPIC = biological target: T6, SPIC (Homo sapiens, UniProt Q8N5J4 1-248)
# T6 sequence: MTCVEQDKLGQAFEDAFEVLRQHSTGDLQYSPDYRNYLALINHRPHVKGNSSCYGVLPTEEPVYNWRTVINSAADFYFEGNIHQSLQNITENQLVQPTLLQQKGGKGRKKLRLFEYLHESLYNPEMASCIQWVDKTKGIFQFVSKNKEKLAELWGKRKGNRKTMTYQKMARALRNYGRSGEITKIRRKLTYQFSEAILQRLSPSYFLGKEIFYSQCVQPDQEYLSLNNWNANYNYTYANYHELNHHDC
# How it was run: as §1
# ELF4 = ELF4 (Homo sapiens, UniProt Q99607 1-663)
# Sequence of ELF4 (Q99607 whole entry): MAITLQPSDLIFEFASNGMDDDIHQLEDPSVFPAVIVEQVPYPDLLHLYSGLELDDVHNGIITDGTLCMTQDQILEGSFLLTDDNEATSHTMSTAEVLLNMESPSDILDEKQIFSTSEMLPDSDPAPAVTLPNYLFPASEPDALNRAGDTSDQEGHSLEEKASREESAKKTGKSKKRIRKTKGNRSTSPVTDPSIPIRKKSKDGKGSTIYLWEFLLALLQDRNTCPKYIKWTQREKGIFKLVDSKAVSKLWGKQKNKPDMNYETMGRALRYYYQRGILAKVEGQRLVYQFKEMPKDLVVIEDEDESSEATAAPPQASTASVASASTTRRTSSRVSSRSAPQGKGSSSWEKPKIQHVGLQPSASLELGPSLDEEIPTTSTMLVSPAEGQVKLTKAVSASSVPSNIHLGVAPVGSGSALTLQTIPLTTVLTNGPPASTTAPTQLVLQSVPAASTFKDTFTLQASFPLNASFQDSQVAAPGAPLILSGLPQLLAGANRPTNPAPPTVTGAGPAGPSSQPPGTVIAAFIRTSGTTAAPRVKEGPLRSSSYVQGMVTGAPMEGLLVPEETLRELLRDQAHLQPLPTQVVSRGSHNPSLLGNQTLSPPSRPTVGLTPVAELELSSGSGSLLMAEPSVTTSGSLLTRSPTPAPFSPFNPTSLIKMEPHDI
# How it was run: as §1
# ETV2 = biological target: T7, ETV2 (Homo sapiens, UniProt O00321 1-342)
# T7 sequence: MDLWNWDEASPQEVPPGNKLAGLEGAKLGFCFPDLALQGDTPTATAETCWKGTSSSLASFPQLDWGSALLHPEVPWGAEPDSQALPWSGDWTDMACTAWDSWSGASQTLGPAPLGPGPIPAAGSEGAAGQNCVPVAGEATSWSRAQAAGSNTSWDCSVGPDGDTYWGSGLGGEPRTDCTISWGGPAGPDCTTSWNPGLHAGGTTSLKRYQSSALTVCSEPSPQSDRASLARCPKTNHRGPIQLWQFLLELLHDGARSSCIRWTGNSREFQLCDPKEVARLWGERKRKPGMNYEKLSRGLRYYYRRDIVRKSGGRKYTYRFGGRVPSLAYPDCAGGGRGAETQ
# How it was run: as §1
# ERF = biological target: T8, ERF (Homo sapiens, UniProt P50548 1-548)
# T8 sequence: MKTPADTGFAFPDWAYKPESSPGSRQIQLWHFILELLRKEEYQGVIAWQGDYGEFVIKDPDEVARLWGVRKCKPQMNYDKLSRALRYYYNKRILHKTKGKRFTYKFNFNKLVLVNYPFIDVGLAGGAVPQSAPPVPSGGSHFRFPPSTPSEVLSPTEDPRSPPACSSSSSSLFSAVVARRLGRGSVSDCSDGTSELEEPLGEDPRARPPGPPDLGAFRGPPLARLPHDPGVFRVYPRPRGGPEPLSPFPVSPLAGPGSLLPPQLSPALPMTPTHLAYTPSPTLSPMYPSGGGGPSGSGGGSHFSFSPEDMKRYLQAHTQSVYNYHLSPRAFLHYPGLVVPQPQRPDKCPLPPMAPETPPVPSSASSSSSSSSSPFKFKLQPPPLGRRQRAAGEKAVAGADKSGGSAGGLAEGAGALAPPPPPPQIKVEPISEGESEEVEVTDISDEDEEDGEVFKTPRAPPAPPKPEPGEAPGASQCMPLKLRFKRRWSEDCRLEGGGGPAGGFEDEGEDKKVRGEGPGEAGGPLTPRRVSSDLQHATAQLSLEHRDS
# How it was run: as §1
# ETV7 = biological target: T9, ETV7 (Homo sapiens, UniProt Q9Y603 1-341)
# T9 sequence: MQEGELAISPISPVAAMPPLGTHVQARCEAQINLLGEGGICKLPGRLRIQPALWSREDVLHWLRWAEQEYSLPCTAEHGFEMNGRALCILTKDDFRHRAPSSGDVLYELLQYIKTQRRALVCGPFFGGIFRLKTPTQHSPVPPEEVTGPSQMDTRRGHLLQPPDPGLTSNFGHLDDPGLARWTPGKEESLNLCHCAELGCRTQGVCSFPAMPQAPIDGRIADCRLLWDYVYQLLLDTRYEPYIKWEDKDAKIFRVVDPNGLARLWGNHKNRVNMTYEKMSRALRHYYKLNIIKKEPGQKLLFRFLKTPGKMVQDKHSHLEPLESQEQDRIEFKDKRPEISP
# How it was run: as §1
# ETV3 = biological target: T10, ETV3 (Homo sapiens, UniProt P41162-2 1-143)
# T10 sequence: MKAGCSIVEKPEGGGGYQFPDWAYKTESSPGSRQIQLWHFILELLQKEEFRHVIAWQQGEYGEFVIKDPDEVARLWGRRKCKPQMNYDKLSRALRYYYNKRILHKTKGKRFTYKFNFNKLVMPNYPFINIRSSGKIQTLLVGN
# How it was run: as §1
# ETV6 = ETV6 (Homo sapiens, UniProt P41212 1-452)
# Sequence of ETV6 (P41212 whole entry): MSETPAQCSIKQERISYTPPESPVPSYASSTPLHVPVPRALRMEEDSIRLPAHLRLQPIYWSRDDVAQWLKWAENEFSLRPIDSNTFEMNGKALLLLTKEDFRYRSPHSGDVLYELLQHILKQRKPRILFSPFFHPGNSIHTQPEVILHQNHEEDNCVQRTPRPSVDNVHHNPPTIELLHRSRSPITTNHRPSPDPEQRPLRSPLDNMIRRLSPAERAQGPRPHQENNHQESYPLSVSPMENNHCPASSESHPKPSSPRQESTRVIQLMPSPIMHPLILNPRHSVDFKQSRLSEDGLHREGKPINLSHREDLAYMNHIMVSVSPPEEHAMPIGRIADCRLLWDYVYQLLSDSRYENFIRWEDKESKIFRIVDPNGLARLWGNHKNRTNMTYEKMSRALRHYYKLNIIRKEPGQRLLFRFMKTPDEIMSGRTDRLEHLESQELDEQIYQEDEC
# How it was run: as §1
sequence,measurement,setting,value
TTAAGA,binding signal,FLI1,"1.05 fold enrichment (6-mer frequency, TF over GST control)"
same,binding signal,ELK1,"1.05 fold enrichment (6-mer frequency, TF over GST control)"
same,binding signal,GABPA,"1.09 fold enrichment (6-mer frequency, TF over GST control)"
same,binding signal,ELF1,"1.05 fold enrichment (6-mer frequency, TF over GST control)"
same,binding signal,EHF,"1.05 fold enrichment (6-mer frequency, TF over GST control)"
same,binding signal,SPIB,"1.07 fold enrichment (6-mer frequency, TF over GST control)"
same,binding signal,ELK3,"1.02 fold enrichment (6-mer frequency, TF over GST control)"
same,binding signal,SPIC,"1.12 fold enrichment (6-mer frequency, TF over GST control)"
same,binding signal,ELF4,"1.05 fold enrichment (6-mer frequency, TF over GST control)"
same,binding signal,ETV2,"1.15 fold enrichment (6-mer frequency, TF over GST control)"
same,binding signal,ERF,"1.08 fold enrichment (6-mer frequency, TF over GST control)"
same,binding signal,ETV7,"1.13 fold enrichment (6-mer frequency, TF over GST control)"
same,binding signal,ETV3,"1.05 fold enrichment (6-mer frequency, TF over GST control)"
same,binding signal,ETV6,"1.05 fold enrichment (6-mer frequency, TF over GST control)"
